# An excerpt weighted towards active compounds, which were near 4.8% of everything screened.
# DAX1 inh-1 = DAX1 (NR0B1) inhibitors on StAR promoter, primary screen, cell-based, luminescence, SF-1 (NR5A1), full-length DAX-1. HEK293T StAR-luciferase reporter, SF-1/DAX-1 repression relief. inhibition, % at 6.8 µM. actives 1.1% (n = 370,000). AID 652010, 2013;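 active = inhibition above the mean over all tested compounds plus 3 SD, cut at about 3.6% in these data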;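 note: 0% = DAX-1 cells with DMSO and 100% = cells lacking DAX-1 with DMSO; higher inhibition means more luminescence from relief of DAX-1 repression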
# hcDAF12 agonist = H. contortus DAF-12 nuclear receptor activators, primary screen, cell-based, luminescence, HEK293, lit1-tk-luc reporter. HEK293 hcDAF-12 lit1-tk-luc reporter; 0% DMSO, 100% Δ7-dafachronic acid. activation, % at 6.8 µM. actives 1.4% (n = 370,000). AID 652067, 2013;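 active = activation above the mean of all tested compounds plus 3 SD, cut at about 5.5% in these data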;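 note: 100% = response to 3 µM Δ7-dafachronic acid high control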
# Rev-erbA mod = modulators of Rev-erb alpha DNA binding, primary screen, biochemical, FITC-DNA, fluorescence polarization, uHTS; AID 1259318, 2017; Rev-erbα–FITC-DNA binding, 90 min; Nuclear receptor subfamily 1 group D member 1 (Homo sapiens), P20393; actives 0.79% (n = 370,000); activity, % at 10 µM;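 active = activity above about 14%, limit read from the data; passing the limit was not always enough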;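 note: 0% = DMSO wells with 35 nM protein and 100% = DMSO wells with 750 nM protein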
# Target sequence (P20393 whole entry, looked up): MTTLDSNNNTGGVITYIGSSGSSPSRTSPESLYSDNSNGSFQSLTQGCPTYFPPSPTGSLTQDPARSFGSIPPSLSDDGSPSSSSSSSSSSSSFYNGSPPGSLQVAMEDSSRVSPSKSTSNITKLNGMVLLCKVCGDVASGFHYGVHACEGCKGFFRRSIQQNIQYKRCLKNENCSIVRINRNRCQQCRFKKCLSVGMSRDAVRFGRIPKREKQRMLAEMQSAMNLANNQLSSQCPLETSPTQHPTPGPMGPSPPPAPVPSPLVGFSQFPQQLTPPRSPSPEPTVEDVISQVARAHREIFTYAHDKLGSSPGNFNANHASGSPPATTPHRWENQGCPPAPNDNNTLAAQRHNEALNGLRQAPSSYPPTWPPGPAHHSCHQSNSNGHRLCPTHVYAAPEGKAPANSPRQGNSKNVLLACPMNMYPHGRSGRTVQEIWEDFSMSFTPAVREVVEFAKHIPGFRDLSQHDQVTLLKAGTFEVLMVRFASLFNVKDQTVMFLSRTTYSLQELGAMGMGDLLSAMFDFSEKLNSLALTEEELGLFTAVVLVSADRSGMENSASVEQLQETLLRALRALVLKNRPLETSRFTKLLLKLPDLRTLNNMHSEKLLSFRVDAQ
# ssDAF-12 act = S. stercoralis DAF-12 nuclear receptor activators, primary screen, cell-based, luminescence, HEK293, GRIP1 co-expression, lit1-tk-luc; Nuclear hormone receptor DAF-12 (Strongyloides stercoralis); HEK293 ssDAF-12/GRIP1 lit1-tk-luc reporter; % of 3 µM dafachronic acid response; activation, % at 6.8 µM; actives 1% (n = 370,000); AID 652126, 2013;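 active = activation above the mean over all tested compounds plus 3 SD, cut at about 0.9% in these data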;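 note: 0% = DMSO-only wells and 100% = 3 µM delta7-dafachronic acid wells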
# DAX1 inh-2 = DAX1 (NR0B1) inhibitors, primary screen, cell-based, HEK293, Gal4-DAX1, luciferase luminescence; inhibition, % at 6.75 µM; AID 504766, 2011; actives 0.99% (n = 340,000); HEK293 Gal4-DAX1 luciferase reporter; Nuclear receptor subfamily 0 group B member 1 (Homo sapiens), P51843;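 active = inhibition above the mean over all tested compounds plus 3 SD, cut at about 4.2% in these data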;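 note: 0% = DAX1-transfected cells with DMSO and 100% = empty-vector control cells with DMSO; inhibition shows as a rise in luminescence from relieved DAX1 repression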
# hgDAF12 agonist = H. glycines DAF-12 receptor agonists, primary screen, cell-based, luminescence, HEK293, GAL4 fusion, UAS-luciferase | Nuclear hormone receptor DAF-12 (Heterodera glycines), GAL4 fusion | HEK293 GAL4-hgDAF12 UAS-luciferase reporter, agonist luminescence; normalized to butyrate control | activation, % at 6.8 µM | actives 1.8% (n = 370,000) | AID 687014, 2013;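 active = activation above a cutoff set at the mean of all screened compounds plus 3 SD, cut at about 10% in these data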;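 note: 0% = DMSO wells and 100% = sodium butyrate wells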
# DAX1 inh confirm = DAX1 (NR0B1) inhibitors relieving SF-1 repression, confirmation, cell-based, luminescence, HEK293T, full-length DAX-1, SF-1 activated StAR promoter | shares compounds with DAX1 inh-1 | HEK293T StAR-promoter luciferase reporter, SF-1/DAX-1 repression | inhibition, % at 6.8 µM | actives 87% (n = 2,400) | AID 652134, 2013;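 active = inhibition above the average of every tested compound plus 3 SD, cut at about 3.8% in these data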;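 note: 0% = DAX-1 cells with DMSO and 100% = no DAX-1 control cells with DMSO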
# SF1 AF2mut Luc = StAR reporter signal changes without DAX1, counter-screen for DAX1 inhibitor project, cell-based, luminescence, AF-2 mutant SF-1, transactivation; actives 78% (n = 2,400); HEK293 StAR-luciferase, SF-1 AF2 mutant; shares compounds with DAX1 inh-1; inhibition, % at 6.8 µM;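 active = inhibition above the mean of all tested compounds plus 3 SD, cut at about 3% in these data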;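 note: 0% = DAX-1 transfected cells with DMSO and 100% = cells without DAX-1 with DMSO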
# LXR ag = LXR agonists, Gal4 luciferase reporter, confirmation, counter-screen for hcDAF-12 agonist project, cell-based, luminescence, HEK293, H. contortus campaign. shares compounds with hcDAF12 agonist. HEK293 Gal4-LXR tk-luc reporter, 24 h; normalized: DMSO 0%, positive control 100%. activation, % at 6.8 µM. 3,400 tested, under 10 active;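 active = mean percent activation of the reporter above a cutoff set as the average over tested compounds plus their standard deviation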
# hcDAF12 ag = H. contortus DAF-12 receptor agonists, confirmation, cell-based, luminescence, HEK293, lit1-tk-luc, triplicate. shares compounds with hcDAF12 agonist. HEK293 hcDAF-12 lit1-tk-luc reporter; % of Δ7-dafachronic acid response. activation, % at 6.8 µM. actives 61% (n = 3,400). AID 743032, 2013;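 active = mean activation across triplicate tests above the threshold derived from the earlier primary screen, cut at about 5.5% in these data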;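 note: 0% = DMSO only wells and 100% = 3 µM Δ7-dafachronic acid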
# hgDAF12 ag = H. glycines DAF-12 receptor agonists, confirmation, cell-based, luminescence, HEK293, GAL4-LBD fusion. activation, % at 6.8 µM. shares compounds with hgDAF12 agonist. HEK293 GAL4-hgDAF12 luciferase reporter, agonist mode; percent of butyrate response. actives 80% (n = 3,300). AID 743050, 2013;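 active = mean activation over triplicate wells above the hit cutoff derived from the earlier primary screen, cut at about 11% in these data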;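 note: 0% = DMSO low control and 100% = 2 mM sodium butyrate high control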
# LXRb DAF12 ctr = LXR agonists, Gal4 luciferase reporter, confirmation, counter-screen for hgDAF-12 agonist project, cell-based, luminescence, HEK293, H. glycines campaign; shares compounds with hgDAF12 agonist; 24 h; activation, % at 6.8 µM; 3,300 tested, under 10 active; AID 743051, 2013;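 active = mean activation of the triplicate above a set limit carried over from the primary screen, none filed active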
# An asterisk follows results filed as active; . = no result given.
SMILES,DAX1 inh-1,hcDAF12 agonist,Rev-erbA mod,ssDAF-12 act,DAX1 inh-2,hgDAF12 agonist,DAX1 inh confirm,SF1 AF2mut Luc,LXR ag,hcDAF12 ag,hgDAF12 ag,LXRb DAF12 ctr
COc1ccc2c(=O)c(-c3ccccc3)coc2c1,6.2*,6.8*,-1,0,2,21*,12*,8.2*,1,5,17*,1
COc1cc(C=Nn2c(-c3cc(-c4ccccc4)n[nH]3)n[nH]c2=S)ccc1OC(C)=O,-1,-2,0,-2,.,4,.,.,.,.,.,.
COc1cc(NC(=O)C2CCN(c3nnc(-n4cccc4)s3)CC2)cc(OC)c1,0,1,4,-2,.,1,.,.,.,.,.,.
CC(C)c1nnc(NC(=O)c2ccc3c(c2)OCO3)s1,4.9*,9.6*,5,0,4,15*,12*,2,1,4,7,1
COc1ccccc1NC(=O)C/C(C)=N/NC(=O)C12CC3CC(CC(C3)C1)C2,1,-1,3,0,2,5,.,.,.,.,.,.
O=C(Nc1ccc(N2CCCCC2)cc1)c1ccc(F)cc1,4.6*,8.3*,1,1,0,13*,12*,6.0*,1,2,20*,1
CCC(CO)Nc1ccn2nc(-c3ccccc3)cc2n1 (stereo not given),9.5*,3,-3,0,.,18*,8.9*,7.2*,.,.,16*,1
CNC(=S)N/N=C/c1c(C(=O)OC)cnn1-c1ccc(Cl)cc1,.,-2,4,-2,.,-4,.,.,.,.,.,.
C/C(=N\O)C(C)(C)Nc1cccc(Br)c1,0,-1,9,-1,-1,-2,.,.,.,.,.,.
O=C(Nc1ccc(N2CCCC2)cc1)c1ccc(Br)o1,6.0*,9.2*,4,1,1,16*,12*,6.0*,2,7.9*,17*,1
Cc1ccc(C)c(-c2nc3ccc(N)cc3[nH]2)c1,0,-1,4,-1,3,-1,.,.,.,.,.,.
O=C(Nc1ccc(NC(=O)c2ccco2)nc1)c1ccco1,5.9*,3,0,0,-1,15*,10*,2.9*,.,.,13*,1
O=C(COc1ccc2c(c1)CCC2)NCc1ccccc1,-1,-2,4,-2,-1,-1,.,.,.,.,.,.
N=C1C(c2nc3ccccc3[nH]2)=C(O)CN1c1ccccc1,1,1,-2,-1,0,5,.,.,.,.,.,.
COc1ccc(-n2c(SCc3nc4ccccc4[nH]3)nc3ccccc3c2=O)cc1,0,1,-6,-1,.,1,.,.,.,.,.,.
Brc1ccc(-c2cn3nc4c(nc3n2)CCCC4)cc1,4.9*,12*,1,1,1,14*,6.8*,3.2*,1,8.2*,14*,1
O=C(Nc1nccs1)c1cncc(Br)c1,6.3*,7.9*,1,0,1,15*,7.6*,6.3*,1,6.0*,11*,0
COC(=O)[C@]12C[C@H](CC(=O)NCc3ccc(OC)c(OC)c3)C(=O)N(CCC3=CCCCC3)C1=C[C@H](C(C)(C)C)O[C@@H]2C,-1,-2,-7,-1,.,0,.,.,.,.,.,.
Cc1cnc2nc(-c3ccccc3)ccc2c1,8.2*,6.8*,-5,1.0*,.,17*,11*,6.8*,2,6.6*,19*,1
OCCN1CN(c2ccccc2)C(=S)N(c2ccccc2)C1,3,0,5,-2,.,-1,.,.,.,.,.,.
COc1ccc(CCNC(=O)Nc2ccc3c(c2)[C@]2(CC(=O)N(CC(C)C)C2c2ccccc2)C(=O)N3C)cc1OC (stereo not given in full),0,-3,1,-1,.,-2,.,.,.,.,.,.
CC1CCCN(C(=O)c2ccc(-c3ccccc3Cl)o2)C1 (stereo not given),7.8*,2,2,0,4,18*,12*,6.3*,.,.,15*,1
C[C@H]1C(C(=O)N(C)C2CCCCC2)=Cc2c(n(-c3ccc(F)cc3)c(=O)n2CCCOc2ccccc2)C=C1c1ccccc1,1,-2,6,0,.,1,.,.,.,.,.,.
COc1ccc2oc(-c3ccccc3)cc(=O)c2c1,5.8*,7.6*,-8,1.1*,.,13*,13*,5.4*,2,8.5*,16*,1
